Measurements reported in PubChem BioAssay AID1259245 (Vanderbilt High Throughput Screening Facility, 2017).
“And” between values parts separate entries of the source, which are not always exact repeats. Identical values can stand only once. Screen size: about 40,000 compounds; about 1,400 (3.5%) were called active.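 Rule for the calls: active = any of four per-well response measures lying three or more SD from its plate-wide compound average, in either direction; inactive = the rest, inconclusive results apart.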 Only a selection was taken, and actives are over-represented in it overall.

molecular target: Voltage-dependent calcium channel gamma-2 subunit (Mus musculus) + Glutamate receptor 2 (Rattus norvegicus) (UniProt O88602+P19491); assay: modulators of GluA2-stargazin AMPA receptor complexes, primary screen, cell-based, membrane potential dye (AID 1259245); details: HEK293 GluA2+stargazin, membrane potential dye (FDSS), glutamate EC50, at 30 µM, hits were called plate by plate, in both directions; compound max-min signal: compound-alone response (agonism); glutamate slope, % of max: measured here: glutamate response slope, % max
Sequence (O88602 whole entry, looked up): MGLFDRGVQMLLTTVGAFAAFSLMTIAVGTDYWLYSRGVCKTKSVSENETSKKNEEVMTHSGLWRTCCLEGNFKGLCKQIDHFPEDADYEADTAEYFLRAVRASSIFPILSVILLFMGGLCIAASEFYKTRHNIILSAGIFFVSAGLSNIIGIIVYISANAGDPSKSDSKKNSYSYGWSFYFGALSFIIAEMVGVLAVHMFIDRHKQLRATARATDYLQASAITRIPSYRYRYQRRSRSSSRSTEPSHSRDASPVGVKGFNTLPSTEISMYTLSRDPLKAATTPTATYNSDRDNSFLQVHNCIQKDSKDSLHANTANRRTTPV
Sequence (P19491 whole entry, looked up): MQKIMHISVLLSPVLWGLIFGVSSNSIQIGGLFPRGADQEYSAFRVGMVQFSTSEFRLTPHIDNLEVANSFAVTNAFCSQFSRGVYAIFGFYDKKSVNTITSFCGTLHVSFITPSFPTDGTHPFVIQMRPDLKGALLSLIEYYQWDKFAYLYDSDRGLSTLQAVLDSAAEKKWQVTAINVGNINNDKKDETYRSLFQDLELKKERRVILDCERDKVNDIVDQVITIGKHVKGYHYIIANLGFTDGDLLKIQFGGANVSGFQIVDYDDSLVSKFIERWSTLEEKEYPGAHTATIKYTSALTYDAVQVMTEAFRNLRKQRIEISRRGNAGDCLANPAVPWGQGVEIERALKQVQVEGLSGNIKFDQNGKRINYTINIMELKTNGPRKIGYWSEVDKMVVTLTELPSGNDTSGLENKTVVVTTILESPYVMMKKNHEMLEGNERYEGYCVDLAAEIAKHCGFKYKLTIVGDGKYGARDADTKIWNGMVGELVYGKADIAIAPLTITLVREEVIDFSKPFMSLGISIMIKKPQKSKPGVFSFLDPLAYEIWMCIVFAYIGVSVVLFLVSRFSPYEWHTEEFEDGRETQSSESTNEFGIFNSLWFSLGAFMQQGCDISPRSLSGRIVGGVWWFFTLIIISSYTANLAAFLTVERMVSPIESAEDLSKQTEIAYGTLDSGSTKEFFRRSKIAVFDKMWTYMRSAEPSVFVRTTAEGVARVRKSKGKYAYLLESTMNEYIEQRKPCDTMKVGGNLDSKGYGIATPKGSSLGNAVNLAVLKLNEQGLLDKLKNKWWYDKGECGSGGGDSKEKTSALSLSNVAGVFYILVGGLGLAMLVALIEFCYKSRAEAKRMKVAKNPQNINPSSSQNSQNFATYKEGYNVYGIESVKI

| Structure (SMILES) | compound max-min signal | glutamate response, % of max | glutamate slope, % of max |
| --- | --- | --- | --- |
| Cc1cc(C(=O)O)c2cccc(Cl)c2n1 | 0.0395 and 0.0789 | 80.9% (inactive) and 28.3% (inactive) | 99.3% and 46.1% |
| COc1cccc(C(=O)Nc2nnc(-c3ccc(OC)c(OC)c3)o2)c1 | 0.128 | 35.2% (inactive) | 53.9% |
| CCC(C)NC(=O)/C=C/c1cc(OC)ccc1OC (stereo not given) | 0.0444 and 0.0831 | 100% (inactive) and 35.1% (inactive) | 112% and 48.5% |
| O=S(=O)(Cc1ccc(Cl)cc1)c1ccc(NCc2ccccc2)nn1 | 0.0863 | 49.2% (inactive) | 64.8% |
| COc1nn(C)cc1C(=O)NCCN1CCN(S(C)(=O)=O)CC1 | 0.0954 | 49.7% (inactive) | 63.9% |
| O=C(NC1CCc2ccccc21)c1nnn(-c2ccc(F)cc2)c1-c1ccncc1 (stereo not given) | 0.0259 | 18.1% (inactive) | 25.4% |
| COc1ccc(C(CNC(=O)c2cc(C)cc(C)c2)N2CCOCC2)cc1 (stereo not given) | 0.0728 | 37.2% (inactive) | 50.1% |
| O=C(Nc1ccc(S(=O)(=O)Nc2nccs2)cc1)c1csc(-c2cnccn2)n1 | 0.274 | 48.2% (active) | 85.9% |
| COc1cc(NS(=O)(=O)c2ccccc2F)ccc1N1CCCCC1=O | 0.0504 | 15.5% (inactive) | 35.3% |
| O=C(NCCNc1ccc(Nc2ccncc2)nn1)c1cccc2ccccc12 | 0.274 | 30.8% (inactive) | 57.7% |
| COc1cc(CN2CCN(c3nccn3C)CC2)cc(OC)c1 | 0.0438 | 12.8% (inactive) | 27.6% |
| Cc1ccc(S(=O)(=O)Nc2ccccc2C(=O)Nc2ccc3c4c(cccc24)CC3)cc1 | 0.105 | 43.6% (inactive) | 62.4% |
| COc1ccc(CCS(=O)(=O)Nc2ccc3c(c2)N(C(C)=O)CC3)cc1 | 0.0917 | 25.2% (inactive) | 47.2% |
| COc1cn(CC(=O)Nc2ccc(NC(C)=O)cc2)c(CSc2ncccn2)cc1=O | 0.0519 | 26.3% (inactive) | 40.3% |
| COCCNC(=O)c1ccc(Oc2c(C)oc3cc(OC)ccc3c2=O)cc1 | 0.0907 | 9.44% (inactive) | 21.9% |
| Cc1noc(C2CN(S(=O)(=O)c3ccc(Cl)cc3)C2)n1 | 0.142 | 44.3% (inactive) | 70.8% |
| Cc1ccccc1NC(=O)NC1(c2nc(-c3ccsc3)no2)CCCCC1 | 0.081 | 34.5% (inactive) | 56% |
| Cc1ccc(S(=O)(=O)N2CCCCC2CCN)cc1 (stereo not given) | 0.0595 | 35.1% (inactive) | 57.7% |
| CC(=O)NCCn1ncc2c(N3CCN(c4ccccc4)CC3)ncnc21 | 0.109 | 30% (inactive) | 56.7% |
| CCN1C(SCC(=O)Nc2cccc(Cl)c2)=NS(=O)(=O)c2ccccc21 | 0.0878 | 38% (inactive) | 62% |
| COCCNC(=O)C(=O)Nc1cc(N2CCCS2(=O)=O)ccc1OC | 0.105 | 22.8% (inactive) | 46.1% |
| O=C(CCSc1ccccc1)NCC1(c2cccs2)CCOCC1 | 0.0983 | 28% (inactive) | 50.4% |
| CCCCc1ccc(-n2c(C)cn3c4c(=O)n(CC(=O)OC)c(=O)n(C)c4nc23)cc1 | 0.103 | 55.1% (inactive) | 73.4% |

| Structure (SMILES) | compound max-min signal | glutamate response, % of max | glutamate slope, % of max |
| --- | --- | --- | --- |
| Cc1ccc(-n2ccnc2N2CCN(CC(=O)Nc3ccc4c(c3)OCO4)CC2)cc1 | 0.0402 | 18.2% (inactive) | 39.2% |
| O=C(Nc1cc(-c2ccco2)nn1-c1nc(-c2ccccc2)cc(=O)[nH]1)c1ccco1 | 0.115 | 35.5% (inactive) | 53.1% |
| Cc1cc(N(C)C)nc(-n2cc([N+](=O)[O-])cn2)n1 | 0.178 | 35.4% (active) | 63.4% |
| COc1nn(C)cc1C(=O)NCC(=O)Nc1cccc(C)c1C | 0.067 | -0.69% (active) | 4.95% |
| COc1ccc(CCNC(=O)CCc2sc(C)nc2-c2cccs2)cc1 | 0.0606 | 19.1% (inactive) | 37.1% |
| O=C1/C(=C/c2cccnc2)SC(=S)N1c1ccc2c(c1)OCCO2 | 0.116 | 41.7% (inactive) | 65.3% |
| COc1ccc(C(=O)N2CCc3cc(S(=O)(=O)NC4CCCC4)ccc32)cc1 | 0.109 | 49% (inactive) | 67.4% |
| CC(=O)c1ccc(C(=O)Nc2sc3c(c2-c2nc4ccccc4s2)CCN(C)C3)cc1 | 0.226 | 65.6% (active) | 85% |
| O=C(Cc1csc(NC(=O)c2ccc(=O)[nH]c2)n1)NCCC1=CCCCC1 | 0.0625 | 14.3% (inactive) | 44.1% |
| CC1CCN(CC(O)COc2ccc(C(=O)c3ccccc3)cc2)CC1 (stereo not given) | 0.0506 | 53.3% (inactive) | 82.1% |
| CCOc1ccc(N2CCCn3c2nc2c3c(=O)n(CCN3CCOCC3)c(=O)n2C)cc1 | 0.074 | 10% (inactive) | 27.7% |
| Cc1cc(S(=O)(=O)NCC(O)c2ccc(C(F)(F)F)cc2)ccc1F (stereo not given) | 0.256 | 28.2% (active) | 41.3% |
| Cc1nn(C2CCS(=O)(=O)C2)c2nc(-c3ccccc3)cc(C(=O)Nc3ccc(F)cc3F)c12 (stereo not given) | 0.0886 | 43% (inactive) | 54.9% |
| CCOc1ccc2nc(N(Cc3ccncc3)C(=O)/C=C/c3cccs3)sc2c1 | 0.107 | 21.1% (inactive) | 47.3% |
| CN(C)S(=O)(=O)c1ccc(C(=O)Nc2ccc3c(c2)N(C(=O)c2ccco2)CC3)cc1 | 0.176 | 45.9% (inactive) | 62.8% |
| CCOCCn1c(=NC(=O)c2cc(C)no2)sc2cc(OC)c(OC)cc21 | 0.187 | 27.5% (active) | 50.7% |
| O=c1oc(-c2ccncc2)nc2c(Cl)cccc12 | 0.253 | 22.4% (active) | 51.7% |
| Cc1cc(NC(=O)c2ccc3c(c2)OCO3)n(-c2nc3c(cnn3-c3cccc(Cl)c3)c(=O)[nH]2)n1 | 0.15 | 27.3% (active) | 36% |
| CCOc1ccc(S(=O)(=O)NCc2ccc3c(c2)OCO3)cc1OCC | 0.0924 | 30.4% (inactive) | 55.6% |
| O=S(=O)(c1ccccc1)N1CCN(Cc2nnnn2-c2ccc(F)cc2)CC1 | 0.0497 | 29.1% (inactive) | 63.3% |
| O=C(CCCc1ccccc1)N1CCN(c2ccc3nnc(-c4ccco4)n3n2)CC1 | 0.203 | 48.1% (inactive) | 68.2% |
| CN(C)C(=O)N1CCN(S(=O)(=O)c2ccc(F)cc2)CC1 | 0.11 | 30.6% (inactive) | 58.2% |
